The panel holds about 83,000 compounds, 20% with a hit somewhere; the sample as a whole holds those more often.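 Treatment: one concentration, 48 hours, 96-well format. Scoring: percent growth, with anything below 10 considered active.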 A number with no mark means an inactive call. The source made the active and inactive calls.
Experiments:
Test in all cases: NCI-60 one-dose screen, 48 h (100 = growth as untreated, 0 = no growth, -100 = all killed)
Conditions in all cases: 10 µM unless noted
[1] = system: HCT-15 colon
[2] = system: HT29 colon
[3] = system: SNB-19 CNS
[4] = system: U251 CNS
[5] = system: PC-3 prostate
[6] = system: UACC-62 melanoma
[7] = system: LOX IMVI melanoma
[8] = system: SK-MEL-28 melanoma
[9] = system: SK-MEL-2 melanoma
[10] = system: EKVX NSCLC
[11] = system: SN12C renal
[12] = system: UO-31 renal
[13] = system: TK-10 renal
[14] = system: ACHN renal
[15] = system: CAKI-1 renal
[16] = system: A498 renal
[17] = system: CCRF-CEM leukemia
[18] = system: MOLT-4 leukemia
[19] = system: SK-MEL-5 melanoma

SMILES | growth [1] | growth [2] | growth [3] | growth [4] | growth [5] | growth [6] | growth [7] | growth [8] | growth [9] | growth [10] | growth [11] | growth [12] | growth [13] | growth [14] | growth [15] | growth [16] | growth [17] | growth [18] | growth [19]
Cc1ccc(C2CC(c3cccc(Nc4ccncc4)c3)=NN2c2ccccc2)cc1 (stereo not drawn) | -82.6% (active) | -42% (active) | -76.8% (active) | -54.1% (active) | -66.7% (active) | -94.9% (active) | -100% (active) | -98.9% (active) | -64.6% (active) | -51.9% (active) | -93.1% (active) | -100% (active) | -83.6% (active) | -99.8% (active) | -94.6% (active) | 30.7% | -24.5% (active) | -26.8% (active) | –
Nc1c(C(=O)Nc2cccc3ccncc23)sc2nc3c(cc12)C(=O)CCC3 | 35.1% | 18.2% | 32.9% | 48.3% | 52.9% | 28.9% | 46.2% | 55.8% | 25.1% | 62.1% | 54.5% | 57.7% | 68.2% | 51.2% | 37.7% | – | 21.5% | 85.2% | 3.47% (active)
COc1cc(NCCN(CC(C)C)C2CCCC2)c2ncccc2c1 | 73.8% | 71.8% | 97.6% | 94.1% | 85.2% | 92.8% | 89.8% | 101% | 89.2% | 95.2% | 93.1% | 83.7% | 109% | 82.2% | 97.1% | – | 121% | 90.9% | 97.2%
O=CNc1cc(Cl)cc(Cl)c1 | 103% | 101% | 99.7% | 102% | 96.1% | 96.1% | 108% | 103% | 100% | 96.7% | 95.9% | 90.1% | 101% | 101% | 92.3% | – | 101% | 97.5% | 102%
COc1cccc(-c2nc3occn3c2-c2ccnc(NCCCNS(=O)(=O)c3cccc(F)c3)n2)c1 | 83.4% | 50.7% | 109% | 111% | 79.4% | 45.2% | 86.5% | 89.5% | 90.2% | 79.8% | 87.7% | 69.8% | 131% | – | 78.2% | – | 81.3% | 67.7% | 48.2%
CCc1nc(C)cn1C(=O)OCc1nc2nc(Cl)nc(N3CCOCC3)c2[nH]1 | -28.1% (active) | -63.1% (active) | 55.8% | -55.3% (active) | -63.5% (active) | -88.4% (active) | -80.9% (active) | -89.6% (active) | -90.9% (active) | 48.2% | -21.3% (active) | -100% (active) | -91.5% (active) | -100% (active) | -80% (active) | 22.1% | -5.27% (active) | 6.91% (active) | -35.8% (active)
CC(=O)Nc1ccc(C(=O)Nc2cc(-c3ccccc3)ccc2N)cc1 | 85.7% | 50.7% | 91.7% | 78.1% | 64.7% | 39.5% | 71.3% | 56.6% | 73.8% | 71.4% | 84.2% | 48.7% | 59.5% | 54.8% | 47.5% | 83.9% | 80.1% | 64.8% | 68.3%
CC(O)(CO)c1ccccc1 (stereo not drawn) | 97.8% | 102% | 98.3% | 101% | 91.7% | 96% | – | 102% | 106% | 96.3% | 98.8% | 91% | 110% | 95.2% | 104% | – | 113% | 110% | 102%
C=C1C(=O)O[C@H]2[C@H]1CC/C(CNC(=O)/C=C/c1ccc(Br)cc1)=C\CC[C@@]1(C)O[C@@H]21 | -64.2% (active) | -74.5% (active) | 15.9% | -28.3% (active) | -55.2% (active) | – | -95.2% (active) | -66.1% (active) | -18% (active) | -47.8% (active) | -66.5% (active) | -98.2% (active) | -67.9% (active) | -58.6% (active) | -91.8% (active) | – | -2.6% (active) | -22.7% (active) | 28.7%
N#Cc1c(Nc2ccccc2)nn2cc(-c3nc4ccccc4s3)c(N)nc12 | 71% | 81.8% | 76.5% | 84.2% | 73.4% | 66.8% | 67.9% | 68.7% | 97.5% | 71.9% | 89.6% | 83.4% | 107% | 59% | 82.6% | – | 79.2% | 93.7% | 67.6%
COc1ccc(C(=O)c2cc(C)c(OC)c(C)c2)c(OC)c1O | 8.64% (active) | 26.6% | 22.2% | 14.5% | 19.5% | 30.3% | 21.5% | 48.8% | 26.8% | 59.2% | 28.8% | 36.6% | 58.5% | 22.5% | 39.5% | – | 16.3% | 23.4% | –
COc1ccc(NC(=O)c2sc3nc(C)c(C(O)c4ccc(OC)cc4)cc3c2N)cc1 (stereo not drawn) | 16.3% | 4.97% (active) | 71.2% | 25.9% | 22.6% | 31.6% | 40.5% | 65.8% | 45.6% | 47.9% | 33% | 20.6% | 60.7% | 36.3% | 30.4% | 12.6% | 21.7% | 15.8% | 9.53% (active)
CC(=O)N1c2ccccc2NC2=C(C(=O)N(C)C2(C)C)C1C (stereo not drawn) | 93.8% | 25.2% | 39.9% | 18.1% | 36.4% | 32.3% | 37.5% | 56% | 8.92% (active) | 61.5% | 40.7% | 82% | 87.1% | 97% | 71.9% | – | 20.7% | 33.3% | 27.5%
COc1cc2c(cc1[N+](=O)[O-])-c1ccc([N+](=O)[O-])cc1/C2=N\O | 87.4% | 75.3% | 79.4% | 76.8% | 73.2% | 75.9% | 67.8% | 99.7% | 92.6% | 76.7% | 91.1% | 67.6% | 78.9% | 72.5% | 83.4% | – | 78.2% | 83.3% | 75.4%
COc1cnccc1-c1nc2ccc3[nH]ncc3c2c2c1CCCC2 | 46.1% | 51.8% | 85.3% | 83.9% | 68.2% | 38.1% | 31.7% | 58.6% | 81.2% | 18.2% | 62.4% | 29.4% | 60.7% | 37.6% | 18% | 13.2% | 16.4% | 28.2% | –
Fc1ccccc1CSc1ncnc2nc[nH]c12 | 114% | 107% | 94.3% | 106% | 105% | 94.2% | 96.4% | 112% | 86.6% | 113% | 101% | 94.9% | 142% | 107% | 103% | 112% | 117% | 92.3% | 105%
CCCCCCC/C=C/[C@H]1O[C@]2(O)C(=O)C=C3C[C@@H](O[C@@H]4O[C@H](CO)[C@@H](O)C(O)[C@@H]4O)C[C@@H]3[C@H]2C=C1C (stereo partly drawn) | -25% (active) | -12.2% (active) | 13% | -60.5% (active) | -26.8% (active) | -52.4% (active) | -76.1% (active) | -26% (active) | -28.5% (active) | 72.4% | 1.69% (active) | -88.1% (active) | 4.93% (active) | -4.43% (active) | – | 71.2% | 9.27% (active) | -6.66% (active) | 6.77% (active)
Cc1cc(C)c(C=O)c(C)c1 | 107% | 98.8% | 102% | 101% | 79.9% | 108% | 96.8% | 110% | 106% | 101% | 103% | 86.3% | 103% | 108% | 94.1% | 102% | 78.6% | 85% | 99.8%
CN(C)CCCn1c2c(c3ccc(-c4ccn[nH]4)cc3c1=O)C(=O)c1ccccc1-2 | 10.9% | 15.5% | 22.7% | 16.9% | 52.3% | 50.3% | 15% | 89.8% | 121% | 34.2% | 5.41% (active) | 25.5% | 54.4% | -28.9% (active) | – | 52.4% | 0.484% (active) | -0.72% (active) | –
COc1cc(C(=O)/C=C/c2c(C)n([O-])c3ccc(Cl)cc3[n+]2=O)cc(OC)c1OC | 29.6% | 62.8% | 99.8% | 61.4% | 46.7% | 60.4% | 65.8% | 80.8% | 59.6% | 80.9% | 56.3% | 43% | 46.1% | 53.5% | – | – | -30.6% (active) | 6.41% (active) | 89.4%
O=C1Nc2ccccc2/C1=N/c1nc(-c2ccc(Cl)cc2)cs1 | 71.2% | 46.3% | 75.1% | 53.8% | 35.2% | 61% | 68.9% | 84.4% | 88.2% | 60.2% | 79.1% | 52.2% | 87.9% | 80.2% | – | 51% | 41% | 25% | 76.7%
COc1cc(CNC(=O)CCCCC[P+](c2ccccc2)(c2ccccc2)c2ccccc2)c(OC)c2c1OCO2 | 99.8% | 45.2% | 53.6% | 63.7% | 63.2% | 41.8% | – | 42.1% | 60.3% | 71.8% | 75.4% | 92.3% | 84.3% | 106% | 89.4% | 78.8% | – | 99.2% | 84.3%
CCCC/C(=N\N=C(N)N)c1ccc(F)cc1 | 23.4% | 1.87% (active) | 41.6% | 32.1% | 26.3% | 45.3% | 26.5% | 54% | 1.07% (active) | 44.5% | 37.5% | 45.3% | 50.7% | 43.6% | 29.5% | – | 26.3% | 32.4% | 2.87% (active)
COc1ccccc1/C=C1\Oc2cc(OCCCN3CCCC3)ccc2C1=O | 77.7% | 16.4% | 91.2% | 76.5% | 85.8% | 95.6% | 75.8% | 91.9% | 102% | 90.6% | 86.9% | 77.9% | 104% | 97.4% | 77.8% | 77.3% | – | 93.3% | 79.8%
CN1CCN(CC#CCNC(=O)[C@]23CCC(C)(C)C[C@H]2C2=CC[C@@H]4[C@@]5(C)Cc6c([nH]c7ccccc67)C(C)(C)[C@@H]5CC[C@@]4(C)[C@]2(C)CC3)CC1 | 39.2% | 7.18% (active) | 79.3% | 42.7% | 56.7% | 95.7% | 66.7% | 79% | 98.3% | 83.3% | 77.8% | 64.2% | 91.8% | 95.3% | 87.2% | – | 48.8% | 31.2% | 75.1%
COC(=O)Nc1nc2ccc(C(=O)c3cccc(I)c3)cc2[nH]1 | 11.8% | 2.12% (active) | 33.6% | 13.6% | 20.9% | 24.8% | 16.6% | 49.4% | 12.1% | 29.9% | 23.3% | 28.8% | 42.4% | 17.5% | 5.37% (active) | -15.3% (active) | 5.32% (active) | 19.1% | -33.9% (active)
CCCCCCOc1ccc(/C=N/Nc2cc(C)nc3ccc(Br)cc23)cc1 | -83.5% (active) | -65.5% (active) | -73.7% (active) | -64.8% (active) | -73% (active) | 25.8% | -94.1% (active) | -81.9% (active) | -14% (active) | -21.2% (active) | -88.9% (active) | -97.5% (active) | -85.7% (active) | -98.3% (active) | -72.4% (active) | – | -23.3% (active) | -51.4% (active) | 47.3%
CSc1nc(O)c(-c2ccccc2)c(=O)[nH]1 | 102% | 99.9% | 100% | 101% | 96.9% | 93.1% | 101% | 101% | 103% | 94.6% | 96.9% | 92% | 97% | 93.3% | 93.6% | – | 102% | 97% | 101%
